Laboratory results as given in PubChem BioAssay (NCI).
This is part of a sample that, as a whole, favours compounds with a hit. Of some 83,000 tested, about 20% had one in any assay.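 The endpoint reported here, percent growth, reads 100 for growth as untreated, 0 for no net growth and -100 for all cells dead.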 Active and inactive are the calls of the source. The calls were made as follows: active = growth percent below 10; inactive = the rest.

Tests used:
Experiment in all cases: NCI-60 one-dose screen, 48 h (100 = growth as untreated, 0 = no growth, -100 = all killed)
Details in all cases: 10 µM unless noted
NCI-H23 lung = test system: NCI-H23 lung
NCI-H226 lung = test system: NCI-H226 lung
NCI-H322M lung = test system: NCI-H322M lung
HOP-62 NSCLC = test system: HOP-62 NSCLC
NCI-H460 lung = test system: NCI-H460 lung
NCI-H522 lung = test system: NCI-H522 lung
786-0 renal = test system: 786-0 renal
COLO 205 colon = test system: COLO 205 colon
DU-145 prostate = test system: DU-145 prostate
K-562 leukemia = test system: K-562 leukemia
MALME-3M melanoma = test system: MALME-3M melanoma
MDA-MB-231 breast = test system: MDA-MB-231 breast
SF-268 CNS = test system: SF-268 CNS
SF-295 CNS = test system: SF-295 CNS
SF-539 CNS = test system: SF-539 CNS
M14 melanoma = test system: M14 melanoma
HCT-15 colon = test system: HCT-15 colon
UACC-257 melanoma = test system: UACC-257 melanoma
RXF 393 renal = test system: RXF 393 renal

Measured: growth

Nc1nc(Cl)c2[nH]cnc2n1
inactive: NCI-H23 lung 87% | NCI-H226 lung 101% | NCI-H322M lung 93.1% | HOP-62 NSCLC 95.2% | NCI-H460 lung 86.9% | NCI-H522 lung 96.2% | 786-0 renal 96.8% | COLO 205 colon 103% | DU-145 prostate 119% | K-562 leukemia 118% | MALME-3M melanoma 94.4% | MDA-MB-231 breast 111% | SF-268 CNS 101% | SF-295 CNS 93.7% | SF-539 CNS 97.4% | M14 melanoma 97.7% | HCT-15 colon 103%

Nc1nc2ncc(CCNc3ccc(C(=O)NC(CCC(=O)O)C(=O)O)cc3)nc2c(=O)[nH]1 (stereo not given)
inactive: NCI-H23 lung 43.3% | NCI-H226 lung 102% | NCI-H322M lung 122% | HOP-62 NSCLC 90.6% | NCI-H460 lung 108% | NCI-H522 lung 28% | 786-0 renal 93.1% | COLO 205 colon 118% | DU-145 prostate 109% | K-562 leukemia 127% | MALME-3M melanoma 118% | MDA-MB-231 breast 115% | SF-268 CNS 110% | SF-295 CNS 113% | SF-539 CNS 94.3% | UACC-257 melanoma 75.2% | M14 melanoma 114% | HCT-15 colon 98.2%

Cc1cc2c(cc1C)Nc1sc(NC(=O)CN3CCN(C)CC3)nc1C(=O)N2
inactive: NCI-H23 lung 102% | NCI-H226 lung 105% | NCI-H322M lung 105% | HOP-62 NSCLC 94.5% | NCI-H460 lung 101% | NCI-H522 lung 86.3% | 786-0 renal 98.9% | COLO 205 colon 112% | DU-145 prostate 108% | K-562 leukemia 81.7% | MALME-3M melanoma 109% | MDA-MB-231 breast 114% | SF-268 CNS 103% | SF-295 CNS 109% | SF-539 CNS 107% | UACC-257 melanoma 109% | M14 melanoma 103% | HCT-15 colon 101%

C[C@]12C[C@H](O)[C@H]3[C@@H](CCC4=CC(=O)CC[C@@]43C)[C@@H]1CC[C@@H]2C(=O)CO
inactive: NCI-H23 lung 11% | NCI-H226 lung 79.5% | NCI-H322M lung 105% | HOP-62 NSCLC 102% | NCI-H460 lung 103% | NCI-H522 lung 16% | 786-0 renal 101% | COLO 205 colon 96% | DU-145 prostate 108% | K-562 leukemia 66.7% | MALME-3M melanoma 95.3% | MDA-MB-231 breast 80.5% | SF-268 CNS 98.8% | SF-295 CNS 126% | SF-539 CNS 89.3% | M14 melanoma 107% | HCT-15 colon 92%

CN(C)c1ccc(/C=C\c2ccnc3ccccc23)cc1
active: NCI-H522 lung -7.89%
inactive: NCI-H23 lung 13.1% | NCI-H226 lung 39% | NCI-H322M lung 90.6% | HOP-62 NSCLC 82% | NCI-H460 lung 86.9% | 786-0 renal 65.1% | COLO 205 colon 81.2% | DU-145 prostate 85.1% | K-562 leukemia 26.8% | MALME-3M melanoma 84.8% | MDA-MB-231 breast 70.3% | SF-268 CNS 92.1% | SF-295 CNS 61.6% | SF-539 CNS 78.3% | UACC-257 melanoma 80.9% | M14 melanoma 83.9% | HCT-15 colon 58.5%

CCC(CCC(C)C1CCC2C3CC=C4CC(O)CCC4(C)C3CCC12C)C(C)C (stereo not given) (tested in a mixture with another compound)
inactive: NCI-H23 lung 112% | NCI-H226 lung 101% | NCI-H322M lung 145% | HOP-62 NSCLC 114% | NCI-H460 lung 96.6% | NCI-H522 lung 116% | 786-0 renal 96% | COLO 205 colon 107% | DU-145 prostate 115% | K-562 leukemia 82% | MALME-3M melanoma 138% | MDA-MB-231 breast 115% | SF-268 CNS 79.9% | SF-295 CNS 76.9% | SF-539 CNS 80.3% | M14 melanoma 92.2% | HCT-15 colon 95.6%

C[n+]1ccc(Nc2ccc(NC(=O)c3ccc(Nc4cc[n+](C)c5ccc(N)cc45)cc3)cc2)cc1
inactive: NCI-H23 lung 104% | NCI-H226 lung 82.6% | NCI-H322M lung 146% | HOP-62 NSCLC 102% | NCI-H460 lung 82.6% | NCI-H522 lung 109% | 786-0 renal 97% | COLO 205 colon 92.8% | DU-145 prostate 119% | K-562 leukemia 88.5% | MALME-3M melanoma 142% | MDA-MB-231 breast 97% | SF-268 CNS 105% | SF-295 CNS 72.7% | SF-539 CNS 85.9% | M14 melanoma 103% | HCT-15 colon 99.9%

COc1ccc2[nH]cc(/C=C3/C(=O)Nc4ccc(Cl)cc43)c2c1
active: NCI-H522 lung -7.27%
inactive: NCI-H23 lung 37.8% | NCI-H226 lung 60.1% | NCI-H322M lung 57.1% | HOP-62 NSCLC 64.8% | NCI-H460 lung 46.1% | 786-0 renal 43.2% | COLO 205 colon 63.8% | DU-145 prostate 47.6% | K-562 leukemia 27.4% | MALME-3M melanoma 31.5% | MDA-MB-231 breast 28.2% | RXF 393 renal 21.3% | SF-295 CNS 53.1% | SF-539 CNS 67.8% | UACC-257 melanoma 68.5% | M14 melanoma 37.2% | HCT-15 colon 30.4%

CN1C(=O)/C(=C/c2nc(-c3cccc(F)c3)n3ccccc23)c2ccccc21
inactive: NCI-H23 lung 83.7% | NCI-H226 lung 84.4% | NCI-H322M lung 80.8% | HOP-62 NSCLC 80.7% | NCI-H460 lung 56.1% | NCI-H522 lung 40% | 786-0 renal 70.7% | COLO 205 colon 93% | DU-145 prostate 82.6% | K-562 leukemia 79.7% | MALME-3M melanoma 57.6% | MDA-MB-231 breast 61.3% | RXF 393 renal 66.2% | SF-268 CNS 92% | SF-295 CNS 87.4% | SF-539 CNS 71.4% | UACC-257 melanoma 79.1% | M14 melanoma 73.1% | HCT-15 colon 93%

CC(=O)NCCSC(=O)C(=O)SCCNC(C)=O
inactive: NCI-H23 lung 109% | NCI-H226 lung 103% | NCI-H322M lung 144% | HOP-62 NSCLC 107% | NCI-H460 lung 114% | NCI-H522 lung 125% | 786-0 renal 95.5% | COLO 205 colon 122% | DU-145 prostate 116% | K-562 leukemia 95.6% | MALME-3M melanoma 138% | MDA-MB-231 breast 107% | SF-268 CNS 109% | SF-295 CNS 102% | SF-539 CNS 97.5% | M14 melanoma 106% | HCT-15 colon 119%

CCC1=C(c2ccc(OC)cc2)C(C)Oc2cc(OC(C)=O)ccc21 (stereo not given)
inactive: NCI-H23 lung 82% | NCI-H226 lung 83.1% | NCI-H322M lung 116% | HOP-62 NSCLC 99.7% | NCI-H460 lung 93% | NCI-H522 lung 78.8% | 786-0 renal 101% | COLO 205 colon 103% | DU-145 prostate 102% | K-562 leukemia 50.2% | MALME-3M melanoma 98% | MDA-MB-231 breast 90.4% | RXF 393 renal 85.3% | SF-268 CNS 86.9% | SF-295 CNS 99.4% | SF-539 CNS 84.3% | M14 melanoma 83.4% | HCT-15 colon 85.5%

O=C1C2C3C=CC(O3)C2C(=O)N1Nc1ccccc1 (stereo not given)
inactive: NCI-H23 lung 106% | NCI-H226 lung 109% | NCI-H322M lung 124% | HOP-62 NSCLC 117% | NCI-H460 lung 112% | NCI-H522 lung 117% | 786-0 renal 107% | COLO 205 colon 124% | DU-145 prostate 112% | K-562 leukemia 103% | MALME-3M melanoma 120% | MDA-MB-231 breast 99.8% | RXF 393 renal 119% | SF-268 CNS 102% | SF-295 CNS 107% | UACC-257 melanoma 104% | M14 melanoma 104% | HCT-15 colon 104%

CCC(c1ccccc1)c1noc(CCN(CC)CC)n1 (stereo not given)
active: NCI-H522 lung -8.89%
inactive: NCI-H23 lung 99.5% | NCI-H226 lung 90.7% | NCI-H322M lung 109% | HOP-62 NSCLC 97.4% | NCI-H460 lung 103% | 786-0 renal 108% | COLO 205 colon 114% | DU-145 prostate 100% | K-562 leukemia 65.1% | MALME-3M melanoma 93.8% | MDA-MB-231 breast 106% | RXF 393 renal 33.3% | SF-268 CNS 103% | SF-295 CNS 108% | SF-539 CNS 101% | HCT-15 colon 108%

CCN(CC)c1ccc(N=Nc2cc(Cl)ccc2Cl)c(NC(=O)CCC(=O)O)c1
inactive: NCI-H23 lung 101% | NCI-H226 lung 98.1% | NCI-H322M lung 111% | HOP-62 NSCLC 86.6% | NCI-H460 lung 108% | NCI-H522 lung 106% | 786-0 renal 108% | COLO 205 colon 106% | DU-145 prostate 108% | K-562 leukemia 98.8% | MALME-3M melanoma 91.8% | MDA-MB-231 breast 81.4% | RXF 393 renal 116% | SF-268 CNS 105% | SF-539 CNS 79.9% | UACC-257 melanoma 117% | M14 melanoma 101% | HCT-15 colon 89.5%

COc1ccc2nccc(/C=C/c3ccnc4ccc(OC)cc34)c2c1
inactive: NCI-H23 lung 104% | NCI-H226 lung 131% | NCI-H322M lung 120% | HOP-62 NSCLC 114% | NCI-H460 lung 100% | NCI-H522 lung 112% | 786-0 renal 105% | COLO 205 colon 119% | DU-145 prostate 104% | K-562 leukemia 52.5% | MALME-3M melanoma 146% | MDA-MB-231 breast 114% | RXF 393 renal 37.4% | SF-268 CNS 71.3% | SF-295 CNS 129% | SF-539 CNS 106% | UACC-257 melanoma 153% | M14 melanoma 110% | HCT-15 colon 101%

C[N+]1(CCc2ccccc2)CCC(CCC2CC[N+](C)(CCc3ccccc3)CC2)CC1 (stereo not given)
inactive: NCI-H23 lung 87.4% | NCI-H226 lung 92.1% | NCI-H322M lung 120% | HOP-62 NSCLC 66.9% | NCI-H460 lung 103% | NCI-H522 lung 98.8% | 786-0 renal 110% | COLO 205 colon 104% | DU-145 prostate 117% | K-562 leukemia 129% | MALME-3M melanoma 118% | MDA-MB-231 breast 101% | RXF 393 renal 105% | SF-268 CNS 102% | SF-295 CNS 97.1% | SF-539 CNS 106% | UACC-257 melanoma 110% | M14 melanoma 103% | HCT-15 colon 104%
